# Compounds with a hit are over-represented: about 3.3% of the library has one in this group of screens.
# M18AAP inhibitor: blocks P. falciparum M18 aspartyl aminopeptidase. 1.2% of 290,000 active. inhibition, % at 7.35 µM. AID 1822. recombinant PfM18AAP, H-Glu-NHMec fluorogenic cleavage;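 active = inhibition above the campaign mean inhibition over all tested compounds plus 3 SD, cut at about 28% in these data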;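 note: 0% = plate median of test compound wells and 100% = 2 mM ZnCl2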
# PfG6PD inh: PfG6PD (Plasmodium falciparum) enzyme inhibition; inhibition, % at 20 µM; 0.78% of 350,000 active; PfGluPho enzyme, NADPH resazurin-diaphorase fluorescence;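 active = inhibition reaching at least a set limit at 20 µM in the primary screen, cut at about 59% in these data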;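 note: 0% = DMSO wells with substrate and 100% = DMSO wells lacking glucose-6-phosphate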
# MBD2 inh: MBD2-methylated oligo binding inhibition; 0.31% of 370,000 active; AID 686964; inhibition, % at 4.4 µM; TR-FRET, MBD2 binding to methylated oligonucleotide; Q9UBB5; in the data active = inhibition above about 13%
# Target sequence (Q9UBB5 whole entry, looked up): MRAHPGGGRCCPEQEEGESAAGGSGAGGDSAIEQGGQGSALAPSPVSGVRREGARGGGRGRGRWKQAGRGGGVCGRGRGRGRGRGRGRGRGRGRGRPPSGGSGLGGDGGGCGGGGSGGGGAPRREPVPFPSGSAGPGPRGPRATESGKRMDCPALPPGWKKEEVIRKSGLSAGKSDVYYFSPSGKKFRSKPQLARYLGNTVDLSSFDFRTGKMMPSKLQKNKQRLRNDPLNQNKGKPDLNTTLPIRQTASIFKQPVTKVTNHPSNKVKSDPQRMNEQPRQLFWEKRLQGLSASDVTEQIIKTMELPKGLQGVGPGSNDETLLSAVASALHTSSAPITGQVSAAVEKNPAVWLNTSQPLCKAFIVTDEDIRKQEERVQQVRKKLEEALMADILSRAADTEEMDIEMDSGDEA
# PRMT1 FP inh: inhibitors of human PRMT1; 1.3% of 370,000 active; Q99873; inhibition, % at 2.79 µM; recombinant PRMT1, activity-based probe fluorescence polarization;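 active = inhibition above about 21% made by adding two undisclosed values, limit read from the data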
# UHRF1 MBD2 ctr: blocks human UHRF1 binding to methylated DNA | Q96T88 | 0.75% of 370,000 active | UHRF1 binding to methylated oligo, TR-FRET | inhibition, % at 4.4 µM; in the data active = inhibition above about 21%;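 note: UHRF1 SRA domain binding a hemimethylated CpG hairpin DNA probe; 0% = median of test compound wells and 100% = reference inhibitor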
# PfG6PD confirm: PfG6PD inhibition, single-dose confirmed. 34% of 2,400 active. inhibition, % at 20 µM. shares compounds with PfG6PD inh. recombinant PfGluPho, NADPH-diaphorase-resazurin fluorescence;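 active = inhibition of at least 50% at 20 µM in any single replicate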;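 note: 0% = DMSO with substrate and 100% = DMSO lacking glucose-6-phosphate substrate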
# Diaph ctr 10uM: counter-screen for P. falciparum G6PD inhibitors: diaphorase inhibitors, oxidizers | shares compounds with PfG6PD inh | inhibition, % at 20 µM | 39% of 820 active | diaphorase-coupled resazurin reduction, fluorescence, NADPH 10 uM;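 active = average inhibition reaching 50% or more with the compound at 20 µM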;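 note: resorufin red fluorescence formed as diaphorase reduces resazurin using NADPH; 0% = DMSO with enzyme and 100% = DMSO without enzyme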
# Diaphorase 30uM: inhibits diaphorase or oxidizes, flagging false PfG6PD hits; shares compounds with PfG6PD inh; Diaphorase/resazurin coupled assay, resorufin fluorescence, 30 uM NADPH; inhibition, % at 20 µM; 29% of 820 active;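 active = inhibition averaging 50% or more, tested at 20 µM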;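 note: 0% = DMSO with enzyme and 100% = DMSO wells lacking diaphorase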
# Active calls of the source: *; . = no result given.
SMILES,M18AAP inhibitor,PfG6PD inh,MBD2 inh,PRMT1 FP inh,UHRF1 MBD2 ctr,PfG6PD confirm,others
O=S(=O)(c1ccccc1)N1CCN=C1SCc1ccc(Cl)c(Cl)c1,-8.9,20.7,1.4,-1.1,-0.4,.,
Cc1cc(C)nc(SCC(=O)Nc2ccc(S(=O)(=O)Nc3ncccn3)cc2)n1,-10.8,-18.8,-1.9,0.1,-1.5,.,
COc1ccc(CCNC2CC(=O)N(N(C)C)C2=O)cc1OC (stereo not drawn),1.8,-15.0,-1.0,2.3,-3.0,.,
Cc1ccc(S(=O)(=O)/N=C2/C=C(C3C(=O)CC(C)(C)CC3=O)C(=O)c3ccccc32)cc1,-0.7,72.4*,-13.1,15.9,4.1,73.4*,Diaph ctr 10uM=43.3;Diaphorase 30uM=45.5
CCOC(=O)c1cccc(NC(=O)CN(C)S(=O)(=O)c2cc3ccccc3s2)c1,.,.,-3.9,1.3,-2.3,.,
Cc1ccc(CNC(=O)Nc2ccc(OC(F)(F)F)cc2)n1C,23.0,14.5,-1.4,2.0,-0.3,.,
O=C(NCc1ccncc1)C(=O)NCC1OCCN1S(=O)(=O)c1ccc(F)cc1 (stereo not drawn),-4.3,5.5,1.4,0.1,-1.9,.,
O=S1(=O)CC(N2CCC(c3ccccc3)CC2)CN1Cc1cn(Cc2ccc(C(F)(F)F)cc2)nn1 (stereo not drawn),.,.,0.1,-0.8,2.2,.,
CCCCn1c(SCC(=O)c2ccc(OC)cc2OC)nc2cc(S(N)(=O)=O)ccc21,6.8,96.0*,1.0,2.2,2.4,41.7,
Cc1ccc(S(=O)(=O)CCC(=O)c2ccc(F)cc2)cc1,-89.5,11.7,0.8,15.6,2.2,.,
CCC(c1ccc(O)c(O)c1)C(CC)c1ccc(O)c(O)c1 (stereo not drawn),.,78.4*,.,.,.,56.8*,Diaph ctr 10uM=8.0;Diaphorase 30uM=2.9
COc1cc(C=Nn2c(-c3cc(C)[nH]n3)n[nH]c2=S)cc(Br)c1O,.,.,-4.5,2.4,-2.9,.,
COC(=O)C(C)Sc1ncnc2c1c(-c1ccccc1)cn2-c1ccc(OC)cc1 (stereo not drawn),0.8,4.9,-2.6,-2.0,3.6,.,
COc1ccc(CN(C)S(=O)(=O)c2nnc(NC(=O)c3ccc(C)cc3)s2)cc1OC,-15.5,87.8*,-2.6,-6.8,-2.4,70.2*,Diaph ctr 10uM=39.3;Diaphorase 30uM=27.2
COC(=O)C[C@@H]1CC[C@@H]2[C@H](COc3ccc(NC(=O)c4cccc(OC)c4)cc3C(=O)N2C)O1,.,.,-8.1,3.3,-0.8,.,
O=C(Cc1ccc(Cl)c(Cl)c1)NC1CCCCCC1,-0.2,7.8,6.4,0.8,2.2,.,
Cc1[nH]c2ccccc2c1/C=N/Nc1nncn1N,60.9*,69.2*,-4.0,5.9,15.1,60.0*,Diaph ctr 10uM=35.5;Diaphorase 30uM=23.2
C[C@@H]1CCCCO[C@H](CN(C)C(=O)Nc2cccc3ccccc23)[C@@H](C)CN([C@H](C)CO)C(=O)c2cc(N(C)C)ccc2O1,.,62.9*,-1.3,1.3,-2.9,3.2,
CCNc1nc(NC(C)C)nc(NS(=O)(=O)c2ccc(Cl)cc2)n1,1.5,82.7*,5.0,-2.2,-0.8,55.1*,Diaph ctr 10uM=62.7*;Diaphorase 30uM=46.8
CCOc1cc(CNc2ccc(S(N)(=O)=O)cc2)cc(Cl)c1OC,-7.5,-3.7,0.6,-1.4,1.7,.,
CCOC(=O)C1CCCN(C(=O)Cn2cnc3sc(C)c(S(=O)(=O)N4CCOCC4)c3c2=O)C1 (stereo not drawn),-13.1,1.1,-0.7,0.8,0.9,.,
Cc1cc(C(=O)CSc2nnc(C3CC3)n2C2CC2)c(C)n1C(C)C,.,42.7,3.3,5.1,-1.8,19.2,
NC(=S)NN=Cc1c[nH]c2nccnc12,.,76.2*,-2.5,12.4,-1.8,16.7,
COC(=O)c1cccc(-n2c(C)cc(O)cc2=O)c1,.,.,-1.1,-3.8,1.9,.,
CN1C(=O)C(C)(C)c2cc(S(=O)(=O)N3CCCC(C(=O)NCc4ccc(Cl)cc4)C3)ccc21 (stereo not drawn),-10.9,8.9,2.9,4.6,-0.7,.,
SMILES,M18AAP inhibitor,PfG6PD inh,MBD2 inh,PRMT1 FP inh,UHRF1 MBD2 ctr,PfG6PD confirm,others
O=[N+]([O-])c1ccc2nc(-c3ccccc3)[nH]c2c1,7.8,68.3*,2.5,-2.6,0.8,21.1,
Cc1ccc2c(c1)N(CCCC(=O)NCc1ccc(F)cc1)C(=O)CO2,.,.,3.1,2.6,0.9,.,
COC(=O)c1c(-c2ccc(C(C)(C)C)cc2)csc1NC(=O)C1C2CCC(O2)C1C(=O)O (stereo not drawn),28.2*,69.5*,-2.1,8.9,-4.8,30.6,
C#CCOCCOCCOCCNc1nc(N2CCN(C(=O)[C@H](CCCCN)n3cc([C@@H](N)C(C)CC)nn3)CC2)nc(N2CCN(C(=O)[C@H](Cc3cc4ccccc4[nH]3)n3cc([C@@H](N)C(C)CC)nn3)CC2)n1 (stereo partly drawn),.,61.2*,.,.,.,37.5,
Cc1c2cc[n+](CCN3CCCCC3)cc2c(C)c2c1[nH]c1ccc(O)cc12,.,87.4*,.,.,.,11.6,
C#CCOCCOCCOCCNc1nc(N2CCN(C(=O)CCCCCCCCCCNC(=O)[C@H](CCCCN)n3cc(CCO)nn3)CC2)nc(N2CCN(C(=O)CCCCCCCCCCNC(=O)[C@H](CCCCN)n3cc(C[C@@H](C)CC)nn3)CC2)n1,.,77.0*,.,.,.,11.8,
Cc1ccc(Nc2nnc(SCC(=O)c3c(N)n(C4CC4)c(=O)[nH]c3=O)s2)cc1C,.,63.9*,0.9,0.3,-0.9,21.8,
COC(=O)c1ccccc1NC(=S)NC(=O)COc1ccccc1,12.2,2.7,-2.8,1.0,-0.3,.,
COc1ccc(C2C=C(c3ccc(C)cc3)Nc3ncnn32)cc1 (stereo not drawn),16.4,1.9,6.2,3.9,4.3,.,
Cc1ccc(C)c(-n2sc3ccc(F)cc3c2=O)c1,.,114.8*,2.9,91.5*,-3.3,107.4*,Diaph ctr 10uM=-25.4;Diaphorase 30uM=-26.8
COc1ccc(NC(=O)CSc2nc(C)cc(=O)[nH]2)cc1OC,.,.,2.7,-5.2,5.7,.,
COC(=O)c1sc(=S)n(-c2cccc(Cl)c2)c1N,21.3,72.5*,-6.5,3.0,-1.3,26.7,
COc1ccc(-c2cc3ccccc3cn2)cc1,.,59.5*,2.1,-1.4,-0.4,9.1,
CCCN(CCC)c1cc(=O)nc2ccccn12,.,.,3.5,-1.4,-1.7,.,
O=S(=O)(Cc1ccccc1)N(O)c1ccccc1,13.1,86.5*,0.2,5.7,-2.1,84.3*,Diaph ctr 10uM=74.5*;Diaphorase 30uM=52.7*
COc1ccc(NC(=O)N(C)[C@H]2C[C@H]3c4[nH]c5c(-c6cccc(C)c6)cccc5c4CCN3C(=O)[C@H]2[C@H](C)O)cc1,.,.,-1.2,-4.6,-0.9,.,
COc1ccc(OC)c(C2C(C#N)=C(N)Oc3c2c(C)nn3-c2cccc(Cl)c2)c1 (stereo not drawn),5.8,-20.3,6.7,4.9,15.0,.,
Cc1ccc(N2CC(C(=O)Nc3nc4ccc(S(C)(=O)=O)cc4s3)CC2=O)cc1 (stereo not drawn),0.3,-12.4,-1.3,4.2,-0.7,.,
COC(=O)C1=C(C)N(Cc2ccccc2C(F)(F)F)C(=NCc2ccc(C(F)(F)F)cc2)NC1c1cccc(Cl)c1 (stereo not drawn),.,.,-0.2,-5.2,3.0,.,
O=S1(=O)N[C@@H](Cc2ccccc2)COc2cc(NCCCN3CCOCC3)ccc21,.,.,3.3,-2.8,14.2,.,
O=C(c1cc(-c2ccc(F)cc2)nc2ccccc12)N1CCC1,.,-13.9,5.6,-6.1,-0.1,.,
O=C1C(Nc2ccc(O)cc2)=C/C(=N/S(=O)(=O)c2cccs2)c2ccccc21,3.6,114.3*,-10.7,12.9,2.8,60.2*,Diaph ctr 10uM=66.9*;Diaphorase 30uM=64.9*
O=c1c2cc3cc(Cl)ccc3nc2ncn1Cc1ccc(Oc2ccccc2)cc1,.,.,-5.0,-2.3,-0.5,.,
CCN(Cc1ccccc1)C(=O)CN1C(=O)NC(CC)(c2ccc(F)cc2)C1=O (stereo not drawn),-1.2,-9.3,-0.5,-0.9,-0.5,.,

# Screening results from PubChem BioAssay.
